# Measurements published in the supplement of paper PMC10849652.
# Of roughly 7,900 targets only a part is listed; those with a hit were picked by preference. About 0.6% of all pairs of compound and target were hits. A number with no mark means an inactive call.
# How the values were obtained:
# Experiment in all cases: log2 fold change, soluble protein after heating vs DMSO (PISA); higher = thermal stabilisation; K562 cells, 10 uM, 30 min; active = over 0.2 and 3.5 SD of the protein, either way, in both replicates (recomputed)
# erlotinib = compound: C#Cc1cccc(Nc2ncnc3cc(OCCOC)c(OCCOC)cc23)c1 [erlotinib]
# How it was run: (§1)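 Soluble protein was quantified by TMTpro 16plex LC-MS/MS after channel sums were equalised. It was obtained as the supernatant after 21,000xg for 90 min from pooled aliquots of K562 cells (2×10^6 cells/mL, 10 μM compound, 30 min) heated for 3 min across 48°C-58°C and extracted in PBS with 0.5% NP-40 at 4°C. Thermal stability values are relative to control samples and come from duplicates. They are given as log2 fold changes.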
# [1] = compound: C/C(=N\NC(=O)C1=CC(=CC=C1)S(=O)(=O)N2CCOCC2)/C3=C(C=CC(=C3)Cl)O
# How it was run: as §1
# [2] = compound: C1=CC(=C(C=C1Cl)C2=NC3=NC=CN=C3C(=N2)NC4=CC=NC=C4)F
# How it was run: as §1
# [3] = compound: C1=CC(=CC=C1C2=NC3=C(N2)C=C(C=C3)C(=O)N)OC4=CC=C(C=C4)Cl
# How it was run: as §1
# [4] = compound: C1=CC2=C(C=CC(=C2)/C=C\3/C(=O)NC(=NCC4=CC=CS4)S3)N=C1
# How it was run: as §1
# [5] = compound: C1=CC2=NC=CN=C2C=C1/C=C/3\C(=O)NC(=O)S3
# How it was run: as §1
# [6] = compound: C1=CC=C(C=C1)C2=NC(=C(N2)C3=CC=NC=C3)C4=CC(=C(C=C4)Cl)O
# How it was run: as §1
# [7] = compound: C1=CC=C2C(=C1)C3=NNC4=CC=CC(=C43)C2=O
# How it was run: as §1
# [8] = compound: C1CCN(C1)C(=O)NC2=CC=CC(=C2)NC3=NC=C(C(=N3)NCCC4=CN=CN4)Br
# How it was run: as §1
# [9] = compound: C1CN(CCC1(CC2=CC=C(C=C2)Cl)N)C3=NC=NC4=C3C=CN4
# How it was run: as §1
# IRAK-1-4 Inhibitor I = compound: C1COCCN1CCN2C3=CC=CC=C3N=C2NC(=O)C4=CC(=CC=C4)[N+](=O)[O-] [IRAK-1-4 Inhibitor I]
# How it was run: as §1
# ibrutinib = compound: C=CC(=O)N1CCC[C@@H](n2nc(-c3ccc(Oc4ccccc4)cc3)c3c(N)ncnc32)C1 [ibrutinib]
# How it was run: as §1
# [10] = compound: CC(=O)c1cnc2ccc(-c3cc(Cl)c(O)c(Cl)c3)nc2c1N[C@H]1CC[C@H](CN(C)C)CC1
# How it was run: as §1
# ralimetinib = compound: CC(C)(C)Cn1c(N)nc2ccc(-c3[nH]c(C(C)(C)C)nc3-c3ccc(F)cc3)nc21 [ralimetinib]
# How it was run: as §1
# [11] = compound: CC(C)(O)CC(=O)NCCn1ccc2ncnc(Nc3ccc(Oc4cccc(C(F)(F)F)c4)c(Cl)c3)c21
# How it was run: as §1
# [12] = compound: CC(C)C1=C2N=C(C=C(N2N=C1)NCC3=CC=CC=C3)NCCCCCCN
# How it was run: as §1
# [13] = compound: CC(C)C[C@@H](C=O)NC(=O)[C@H](CC(C)C)NC(=O)[C@H](CC(C)C)NC(=O)OCc1ccccc1
# How it was run: as §1
# pinometostat = compound: CC(C)N(C[C@H]1O[C@@H](n2cnc3c(N)ncnc32)[C@H](O)[C@@H]1O)[C@H]1C[C@@H](CCc2nc3cc(C(C)(C)C)ccc3[nH]2)C1 [pinometostat]
# How it was run: as §1
# [14] = compound: CC1=C(C(CC(=O)N1)C2=CC=C(C=C2)C(F)(F)F)C(=O)NC3=C(C=C4C(=C3)C=NN4)F
# How it was run: as §1
# [15] = compound: CC1=C(C2=C(C=C1)C(=O)C3=CC=CC=C3N2CCCN)C
# How it was run: as §1
# Chain of UniProt P22830 (P22830 whole entry, looked up): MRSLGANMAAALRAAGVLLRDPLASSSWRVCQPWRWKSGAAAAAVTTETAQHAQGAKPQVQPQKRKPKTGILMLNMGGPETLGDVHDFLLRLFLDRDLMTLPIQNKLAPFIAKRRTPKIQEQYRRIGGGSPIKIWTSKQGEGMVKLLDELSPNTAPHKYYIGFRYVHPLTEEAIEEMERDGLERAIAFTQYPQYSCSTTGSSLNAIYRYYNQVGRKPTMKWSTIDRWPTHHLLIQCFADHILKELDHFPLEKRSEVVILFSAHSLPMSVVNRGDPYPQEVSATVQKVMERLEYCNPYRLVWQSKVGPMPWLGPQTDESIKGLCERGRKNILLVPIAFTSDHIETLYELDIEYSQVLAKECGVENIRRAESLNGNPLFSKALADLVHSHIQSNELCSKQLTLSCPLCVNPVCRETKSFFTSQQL
# Chain of UniProt Q92538 (Q92538 whole entry, looked up): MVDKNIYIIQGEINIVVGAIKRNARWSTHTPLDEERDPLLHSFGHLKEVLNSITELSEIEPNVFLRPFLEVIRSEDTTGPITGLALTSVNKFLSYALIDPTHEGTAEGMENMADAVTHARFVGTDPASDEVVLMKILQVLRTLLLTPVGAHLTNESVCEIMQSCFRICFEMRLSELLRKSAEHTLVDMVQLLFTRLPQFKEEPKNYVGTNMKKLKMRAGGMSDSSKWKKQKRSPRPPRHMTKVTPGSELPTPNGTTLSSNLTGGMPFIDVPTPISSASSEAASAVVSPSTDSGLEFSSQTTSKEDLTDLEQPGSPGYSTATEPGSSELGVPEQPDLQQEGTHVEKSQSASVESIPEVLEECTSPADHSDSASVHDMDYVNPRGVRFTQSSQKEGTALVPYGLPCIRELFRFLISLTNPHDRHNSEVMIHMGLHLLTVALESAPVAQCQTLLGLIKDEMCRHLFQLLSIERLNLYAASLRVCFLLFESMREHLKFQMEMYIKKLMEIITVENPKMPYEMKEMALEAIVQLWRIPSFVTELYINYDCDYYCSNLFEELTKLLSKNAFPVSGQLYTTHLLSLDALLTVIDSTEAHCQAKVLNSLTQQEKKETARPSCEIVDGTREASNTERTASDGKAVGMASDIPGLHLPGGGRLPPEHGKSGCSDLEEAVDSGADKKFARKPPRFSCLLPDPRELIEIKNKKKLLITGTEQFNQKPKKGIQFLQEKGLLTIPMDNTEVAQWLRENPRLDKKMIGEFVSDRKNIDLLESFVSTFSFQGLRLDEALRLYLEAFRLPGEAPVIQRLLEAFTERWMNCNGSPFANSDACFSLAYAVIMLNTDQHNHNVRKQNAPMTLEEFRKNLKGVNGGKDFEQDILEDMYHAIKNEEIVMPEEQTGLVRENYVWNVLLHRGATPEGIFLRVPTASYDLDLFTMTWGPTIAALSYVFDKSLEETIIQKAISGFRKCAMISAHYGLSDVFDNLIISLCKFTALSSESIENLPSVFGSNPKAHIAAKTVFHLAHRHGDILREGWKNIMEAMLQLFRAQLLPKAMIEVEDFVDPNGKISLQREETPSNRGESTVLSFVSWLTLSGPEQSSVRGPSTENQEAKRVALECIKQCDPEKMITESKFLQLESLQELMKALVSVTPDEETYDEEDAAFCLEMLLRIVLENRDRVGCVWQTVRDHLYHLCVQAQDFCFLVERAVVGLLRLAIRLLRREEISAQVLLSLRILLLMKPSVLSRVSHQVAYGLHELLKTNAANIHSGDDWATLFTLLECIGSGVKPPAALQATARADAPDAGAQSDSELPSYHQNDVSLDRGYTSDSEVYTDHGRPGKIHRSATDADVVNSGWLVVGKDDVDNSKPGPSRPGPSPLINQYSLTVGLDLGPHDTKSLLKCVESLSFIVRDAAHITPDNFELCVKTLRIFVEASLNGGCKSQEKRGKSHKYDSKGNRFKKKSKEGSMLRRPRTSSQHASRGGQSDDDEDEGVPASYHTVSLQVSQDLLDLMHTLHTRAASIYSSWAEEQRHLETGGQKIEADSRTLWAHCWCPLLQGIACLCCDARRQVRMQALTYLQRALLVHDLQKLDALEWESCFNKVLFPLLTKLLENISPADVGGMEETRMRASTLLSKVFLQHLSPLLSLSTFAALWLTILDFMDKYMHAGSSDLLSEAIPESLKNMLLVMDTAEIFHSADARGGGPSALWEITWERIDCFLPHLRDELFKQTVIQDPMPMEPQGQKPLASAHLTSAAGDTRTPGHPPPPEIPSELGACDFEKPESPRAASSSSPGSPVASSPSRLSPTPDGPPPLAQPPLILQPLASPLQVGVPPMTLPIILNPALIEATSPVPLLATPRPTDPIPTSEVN
# Chain of UniProt P31150 (P31150 whole entry, looked up): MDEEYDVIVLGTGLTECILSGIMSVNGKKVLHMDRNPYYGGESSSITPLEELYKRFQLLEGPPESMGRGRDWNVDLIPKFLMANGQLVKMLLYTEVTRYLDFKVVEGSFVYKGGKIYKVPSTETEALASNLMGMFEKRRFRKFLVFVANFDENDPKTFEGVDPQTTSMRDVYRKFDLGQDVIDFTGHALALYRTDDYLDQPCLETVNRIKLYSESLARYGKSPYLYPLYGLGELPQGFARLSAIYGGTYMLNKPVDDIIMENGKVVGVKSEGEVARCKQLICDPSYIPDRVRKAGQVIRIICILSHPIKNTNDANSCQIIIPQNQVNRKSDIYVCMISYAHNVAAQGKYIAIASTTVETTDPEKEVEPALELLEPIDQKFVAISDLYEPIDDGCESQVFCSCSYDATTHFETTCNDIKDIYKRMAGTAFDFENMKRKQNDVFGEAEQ
# Chain of UniProt P06865 (P06865 whole entry, looked up): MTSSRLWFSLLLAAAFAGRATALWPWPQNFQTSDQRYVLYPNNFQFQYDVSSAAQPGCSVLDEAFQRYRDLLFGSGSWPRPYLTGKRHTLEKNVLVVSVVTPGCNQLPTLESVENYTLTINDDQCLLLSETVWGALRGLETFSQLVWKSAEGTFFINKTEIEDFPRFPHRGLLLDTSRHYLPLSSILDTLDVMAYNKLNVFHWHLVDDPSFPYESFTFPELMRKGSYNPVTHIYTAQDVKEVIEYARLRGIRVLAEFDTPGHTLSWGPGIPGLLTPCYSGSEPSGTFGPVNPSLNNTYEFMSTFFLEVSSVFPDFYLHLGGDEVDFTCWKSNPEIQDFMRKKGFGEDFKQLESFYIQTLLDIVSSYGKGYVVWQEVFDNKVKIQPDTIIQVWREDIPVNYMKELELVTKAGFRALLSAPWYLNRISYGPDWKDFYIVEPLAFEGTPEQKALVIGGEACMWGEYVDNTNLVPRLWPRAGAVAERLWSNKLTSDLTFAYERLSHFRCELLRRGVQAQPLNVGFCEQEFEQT
Target,log2 fold change (erlotinib),log2 fold change [1],log2 fold change [2],log2 fold change [3],log2 fold change [4],log2 fold change [5],log2 fold change [6],log2 fold change [7],log2 fold change [8],log2 fold change [9],log2 fold change (IRAK-1-4 Inhibitor I),log2 fold change (ibrutinib),log2 fold change [10],log2 fold change (ralimetinib),log2 fold change [11],log2 fold change [12],log2 fold change [13],log2 fold change (pinometostat),log2 fold change [14],log2 fold change [15]
GDI1 (UniProt P31150),-0.009,0.025,0.03,0.014,0.007,0.007,-0.021,-0.001,0.015,0.008,0.034,0.018,-0.027,-0.057,0.009,0.04,-0.012,-0.008,-0.022,0.011
HEXA (UniProt P06865),0.012,-0.012,0.013,0.007,0.024,0.004,-0.003,-0.023,0.01,0.007,0.013,0.004,0.018,-0.062,0.024,-0.179,0.032,-0.043,-0.003,-0.05
FECH isoform 2 (UniProt P22830),0.191,-0.179,0.349,0.206,0.162,0.048,0.429,0.135,0.172,0.046,0.408,0.082,0.129,0.159,0.426,-0.691 (active),-0.144,-0.098,-0.457,0.514
GBF1 (UniProt Q92538),-0.012,0.077,-0.049,-0.022,0.075,0.028,-0.036,0.033,-0.026,-0.052,-0.033,-0.049,-0.044,0.017,-0.05,-0.088,0.015,0.115,-0.016,0.007
